Consider 18 compounds from PubChem BioAssay (EPA / NIEHS).

Inconclusive results are not listed. The source made the active and inactive calls. The calls were made as follows, unless noted: active = hit-call score of the fitted dose curve at least 0.9, where 1 is the maximum; inactive = score below 0.9.

For test [1], the target named is human Retinoid X Receptor beta (RXRb), RXRB (gene 6257) (UniProt P28702). In words: ATG_RXRb_TRANS: Attagene TRANS-FACTORIAL HepG2 Assay for human Retinoid X Receptor beta (RXRb) (AID 2283013; active = hit-call score of the fitted dose curve at least 0.9, where 1 is the maximum). The procedure, abridged: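 Chimeric receptor-Gal4 activity was assessed in transiently transfected human HepG2 cells after 24 h exposure. Transcripts from GAL4-UAS reporters were quantified by fluorescent RT-PCR and capillary electrophoresis, with DMSO as negative control and baseline.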

Test [2] deals with human Vitamin D Receptor (VDR), VDR (gene 7421) (UniProt P11473). As to the kind of experiment: ATG_VDR_TRANS: Attagene TRANS-FACTORIAL HepG2 Assay for human Vitamin D Receptor (VDR) (AID 2283022; active = hit-call score of the fitted dose curve at least 0.9, where 1 is the maximum). The procedure, abridged:
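Steps: transfect HepG2 with GAL4-UAS-driven reporter constructs; dose compounds 24 h; isolate RNA, reverse-transcribe, PCR-amplify with 6-FAM-labelled primer extension and HpaI digestion; quantify fragments by capillary electrophoresis relative to DMSO.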

Test [3] deals with human Thyroid Receptor alpha (THRa1), THRA (gene 7067) (UniProt P10827). As to the kind of experiment: ATG_THRa1_TRANS: Attagene TRANS-FACTORIAL HepG2 Assay for human Thyroid Receptor alpha (THRa1) (AID 2283014; active = hit-call score of the fitted dose curve at least 0.9, where 1 is the maximum). In short, it runs like this: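 Reporter transcript induction, read by capillary electrophoresis of 6-FAM-labelled RT-PCR products, reflects activity of a transfected THRa1-Gal4 fusion in HepG2 liver cells. Cells were dosed for 24 h; activity was fitted in the positive direction against DMSO.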

Read-out in test [4]: E-selectin (Homo sapiens) (UniProt P16581)
In words: BSK_3C_Eselectin: BioMAP Diversity Plus: 3C Assay for Eselectin Biomarker Activity (AID 2283015).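 Also: cell surface E-selectin protein quantified by ELISA 24 h after dosing.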 Particulars: primary human endothelial cells (HUVEC); actives raise or lower the signal. The procedure, abridged: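 ELISA read-out of E-selectin on endothelial monolayers after 24 h chemical treatment. Human umbilical vein primary cells served as the system, with DMSO defining baseline activity for bidirectional fitting.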

Read-out in test [5]: Interleukin-1 alpha (IL1a), IL1A (gene 3552)
In words: BSK_BE3C_IL1a: BioMAP Diversity Plus: BE3C Assay for Interleukin-1 alpha (IL1a) Biomarker Activity (AID 2283016). The following applies: primary human bronchial epithelial cells; actives raise or lower the signal. The procedure, abridged: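 Signal from IL-1a ELISA, taken 24 h after chemical dosing of human bronchial epithelial cells, is compared with DMSO as baseline using bidirectional curve fitting.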

Read-out in test [6]: Monocyte Chemoattractant Protein-1 (MCP1), CCL2 (gene 6347)
As to the kind of experiment: BSK_3C_MCP1: BioMAP Diversity Plus: 3C Assay for Monocyte Chemoattractant Protein-1 (MCP1) Biomarker Activity (AID 2283017). The following applies: primary human endothelial cells (HUVEC); actives raise or lower the signal. In short, it runs like this:
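ELISA read-out of MCP-1 from human umbilical vein endothelial cell cultures harvested 24 h post-dosing. Gain or loss of signal was fitted relative to DMSO.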

Read-out in test [7]: Monocyte Chemoattractant Protein-1 (MCP1), CCL2 (gene 6347)
As to the kind of experiment: BSK_4H_MCP1: BioMAP Diversity Plus: 4H Assay for Monocyte Chemoattractant Protein-1 (MCP1) Biomarker Activity (AID 2283018). The following applies: primary human endothelial cells (HUVEC); actives raise or lower the signal. In short, it runs like this:
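Endothelial cells from umbilical vein were treated with test chemical, then after 24 h MCP-1 levels were quantified by ELISA; endpoint values came from bidirectional fitting with DMSO as baseline of activity.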

Read-out in test [8]: Human Leukocyte Antigen - DR isotype (HLADR), HLA-DRA (gene 3122)
In words: BSK_3C_HLADR: BioMAP Diversity Plus: 3C Assay for Human Leukocyte Antigen - DR isotype (HLADR) Biomarker Activity (AID 2283019). The following applies: primary human endothelial cells (HUVEC); actives raise or lower the signal. The procedure, abridged: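 ELISA readout of surface HLA-DR on human umbilical vein endothelium, taken 24 h after chemical treatment. Gain- and loss-of-signal were both fitted relative to DMSO.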

Read-out in test [9]: Interleukin-8 (IL8), CXCL8 (gene 3576)
As to the kind of experiment: BSK_3C_IL8: BioMAP Diversity Plus: 3C Assay for Interleukin-8 (IL8) Biomarker Activity (AID 2283020). Particulars: primary human endothelial cells (HUVEC); actives raise or lower the signal. The procedure, abridged: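 Endothelial primary cells of human umbilical vein origin are dosed with chemical; after 24 h the IL-8 biomarker is measured by ELISA, and concentration–response is fitted in both directions versus DMSO.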

Read-out in test [10]: Monokine induced gamma interferon (MIG), CXCL9 (gene 4283)
As to the kind of experiment: BSK_3C_MIG: BioMAP Diversity Plus: 3C Assay for Monokine induced gamma interferon (MIG) Biomarker Activity (AID 2283021). The following applies: primary human endothelial cells (HUVEC); actives raise or lower the signal. The procedure, abridged:
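Endothelial primary cells (human umbilical vein) are dosed with test chemical in the 3C system. MIG levels are measured by ELISA at 24 h and fitted in both directions relative to DMSO.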

Test [11] can be described thus: BSK_3C_SRB: Viability Assessment in the BioMAP Diversity Plus: 3C Assay (AID 2283023).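 Also: fitted both ways against DMSO so a hit may be signal rise or drop.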 The following applies: primary human endothelial cells (HUVEC). The procedure, abridged: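 Absorbance at 560 nm of sulforhodamine B-stained (0.1%) total protein served as a cytotoxicity readout in human umbilical vein endothelial cells, 24 h after chemical treatment. Signal was fitted bidirectionally relative to DMSO.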

Read-out in test [12]: Matrix Metallopeptidase 1 (MMP1), MMP1 (gene 4312)
In words: BSK_BE3C_MMP1: BioMAP Diversity Plus: BE3C Assay for Matrix Metallopeptidase 1 (MMP1) Biomarker Activity (AID 2283024). The following applies: primary human bronchial epithelial cells; actives raise or lower the signal. In short, it runs like this: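 MMP1 signal, measured by ELISA after a 24 h chemical exposure of human primary bronchial epithelial cells, is analysed with bidirectional fitting using DMSO as negative control.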

Test [13] can be described thus: BSK_3C_Vis: BioMAP Diversity Plus: 3C Assay for Morphology Visualization (AID 2283025).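 Also: fitted both ways so gain or loss versus DMSO counts.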 The following applies: primary human endothelial cells (HUVEC). The procedure, abridged:
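Morphology read by light microscopy serves as a background control for the multiplexed 3C assay in human umbilical vein endothelial cells, taken 24 h after dosing, with DMSO as the negative control and bidirectional curve fitting.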

Read-out in test [14]: Pselectin, SELP (gene 6403)
In words: BSK_4H_Pselectin: BioMAP Diversity Plus: 4H Assay for Pselectin Biomarker Activity (AID 2283026). Particulars: primary human endothelial cells (HUVEC); actives raise or lower the signal. The procedure, abridged:
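Endothelial primary cells (human umbilical vein) are dosed, incubated 24 h, and assayed for surface P-selectin by ELISA; responses in either direction are fitted relative to the DMSO negative control.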

Test [15] in a line: BSK_4H_SRB: Viability Assessment in the BioMAP Diversity Plus: 4H Assay (AID 2283027).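 Also: cells exposed to compound for 24 h before staining.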 The following applies: primary human endothelial cells (HUVEC). In short, it runs like this: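 Cytotoxicity read-out in primary human endothelial cells: after 24 h compound exposure, cells were TCA-fixed (10%), stained with 0.1% SRB and absorbance taken at 560 nm. Values fitted in both directions relative to DMSO.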

Test [16] can be described thus: BSK_BE3C_SRB: Viability Assessment in the BioMAP Diversity Plus: BE3C Assay (AID 2283028). The following applies: primary human bronchial epithelial cells. The procedure, abridged:
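Cells (human bronchial epithelial, primary) are treated with chemicals, and after 24 h the parallel cultures are fixed in 10% TCA. These are then stained with 0.1% SRB and read at 560 nm. Gain or loss of signal is fitted relative to DMSO.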

Read-out in test [17]: Thrombomodulin, THBD (gene 7056)
In words: BSK_3C_Thrombomodulin: BioMAP Diversity Plus: 3C Assay for Thrombomodulin Biomarker Activity (AID 2283029). The following applies: primary human endothelial cells (HUVEC); actives raise or lower the signal. The procedure, abridged: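 Endothelial cells from umbilical vein are dosed with test chemical and incubated 24 h. Thrombomodulin is then quantified by ELISA, with DMSO serving as negative control and activity baseline.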

Read-out in test [18]: Urokinase-type plasminogen activator receptor (uPAR), PLAUR (gene 5329)
As to the kind of experiment: BSK_4H_uPAR: BioMAP Diversity Plus: 4H Assay for Urokinase-type plasminogen activator receptor (uPAR) Biomarker Activity (AID 2283030). Particulars: primary human endothelial cells (HUVEC); actives raise or lower the signal. In short, it runs like this: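 Cell-surface uPAR ELISA signal, measured 24 h after dosing human umbilical vein endothelial cells, was analyzed with bidirectional fitting relative to DMSO. Parallel SRB staining of total protein tracked overt cytotoxicity.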

Read-out in test [19]: Vascular endothelial growth factor receptor 2 (Homo sapiens) (UniProt P35968)
As to the kind of experiment: BSK_4H_VEGFRII: BioMAP Diversity Plus: 4H Assay for Vascular endothelial growth factor receptor 2 (VEGFR2) Biomarker Activity (AID 2283031). The following applies: primary human endothelial cells (HUVEC); actives raise or lower the signal. The procedure, abridged: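 ELISA read-out of VEGFRII in primary human umbilical vein endothelium, taken 24 h after chemical treatment. Responses are expressed relative to DMSO, with bidirectional fitting.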

Chain of human Thyroid Receptor alpha (THRa1), THRA (gene 7067) (P10827 whole entry, looked up, the tested form may be a part): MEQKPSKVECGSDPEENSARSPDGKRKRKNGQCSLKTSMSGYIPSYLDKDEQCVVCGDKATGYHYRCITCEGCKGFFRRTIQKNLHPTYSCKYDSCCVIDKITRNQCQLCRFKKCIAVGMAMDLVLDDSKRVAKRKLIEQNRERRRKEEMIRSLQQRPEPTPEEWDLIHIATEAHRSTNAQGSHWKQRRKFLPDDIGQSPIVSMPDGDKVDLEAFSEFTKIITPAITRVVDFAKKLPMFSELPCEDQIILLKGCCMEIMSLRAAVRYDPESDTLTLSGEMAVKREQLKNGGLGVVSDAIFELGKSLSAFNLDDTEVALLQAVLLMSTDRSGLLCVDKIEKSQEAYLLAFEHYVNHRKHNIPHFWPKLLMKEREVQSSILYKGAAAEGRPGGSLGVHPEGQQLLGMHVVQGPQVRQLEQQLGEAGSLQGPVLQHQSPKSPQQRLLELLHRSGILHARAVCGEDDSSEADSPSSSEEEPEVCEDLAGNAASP
Chain of human Retinoid X Receptor beta (RXRb), RXRB (gene 6257) (P28702 whole entry, looked up, the tested form may be a part): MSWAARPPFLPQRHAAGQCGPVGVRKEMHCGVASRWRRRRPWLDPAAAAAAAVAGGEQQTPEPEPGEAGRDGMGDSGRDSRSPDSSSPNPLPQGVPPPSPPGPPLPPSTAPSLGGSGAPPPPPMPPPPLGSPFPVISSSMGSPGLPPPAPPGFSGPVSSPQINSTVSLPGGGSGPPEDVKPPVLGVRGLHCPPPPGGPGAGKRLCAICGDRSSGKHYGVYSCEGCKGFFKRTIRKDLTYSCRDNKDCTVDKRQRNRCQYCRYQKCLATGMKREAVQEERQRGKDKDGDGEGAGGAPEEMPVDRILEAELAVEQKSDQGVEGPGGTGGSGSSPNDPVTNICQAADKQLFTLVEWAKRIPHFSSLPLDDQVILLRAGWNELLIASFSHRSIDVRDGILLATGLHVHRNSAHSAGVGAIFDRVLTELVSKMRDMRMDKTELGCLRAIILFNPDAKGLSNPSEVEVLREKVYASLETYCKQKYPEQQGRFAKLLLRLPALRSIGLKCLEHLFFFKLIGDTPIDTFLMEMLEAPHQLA
Chain of human Vitamin D Receptor (VDR), VDR (gene 7421) (P11473 whole entry, looked up, the tested form may be a part): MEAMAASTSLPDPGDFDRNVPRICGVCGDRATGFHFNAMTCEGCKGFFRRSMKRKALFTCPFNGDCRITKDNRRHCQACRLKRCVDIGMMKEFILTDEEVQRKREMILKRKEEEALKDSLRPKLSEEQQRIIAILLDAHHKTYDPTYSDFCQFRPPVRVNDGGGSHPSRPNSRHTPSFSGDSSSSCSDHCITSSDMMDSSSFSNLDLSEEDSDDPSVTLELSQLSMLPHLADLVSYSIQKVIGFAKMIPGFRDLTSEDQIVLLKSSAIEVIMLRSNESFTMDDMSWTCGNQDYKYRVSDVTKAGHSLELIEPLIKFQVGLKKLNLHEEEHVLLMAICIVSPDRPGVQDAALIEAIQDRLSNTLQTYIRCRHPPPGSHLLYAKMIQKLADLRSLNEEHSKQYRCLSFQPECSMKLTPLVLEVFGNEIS
Chain of E-selectin (Homo sapiens) (P16581 whole entry, looked up): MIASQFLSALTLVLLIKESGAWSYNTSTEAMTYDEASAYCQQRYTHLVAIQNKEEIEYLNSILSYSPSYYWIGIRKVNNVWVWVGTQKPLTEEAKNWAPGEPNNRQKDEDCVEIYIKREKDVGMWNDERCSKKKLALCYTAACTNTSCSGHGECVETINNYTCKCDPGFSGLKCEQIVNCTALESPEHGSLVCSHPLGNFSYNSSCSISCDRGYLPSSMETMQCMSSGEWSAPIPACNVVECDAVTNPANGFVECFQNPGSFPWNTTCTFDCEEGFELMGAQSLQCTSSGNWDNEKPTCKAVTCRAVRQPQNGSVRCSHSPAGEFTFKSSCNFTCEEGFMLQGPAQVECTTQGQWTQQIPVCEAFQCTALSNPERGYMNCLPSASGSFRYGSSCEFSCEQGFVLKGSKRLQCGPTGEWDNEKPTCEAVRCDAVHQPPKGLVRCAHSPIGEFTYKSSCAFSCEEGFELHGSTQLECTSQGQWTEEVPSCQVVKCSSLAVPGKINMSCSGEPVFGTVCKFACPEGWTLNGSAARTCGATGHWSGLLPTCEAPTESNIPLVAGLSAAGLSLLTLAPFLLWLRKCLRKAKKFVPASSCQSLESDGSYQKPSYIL

Turning to `CN1C(=O)c2ccccc2C1=O`, the compound was called inactive in test [1] and in test [2].

In the case of `Cc1cccc(Nc2ccccc2)c1`, the AC50 in [1] was 28 µM (active). The compound was classed as inactive in [3] and in test [2].

As for `CS(=O)(=O)OCCCCOS(C)(=O)=O`, the compound was classed as inactive in test [1], in test [4], in test [5], in [6], in test [7] and in test [8]. In addition, the outcome in test [9], in test [10], in test [11], in test [12], in test [13] and in [14] was inactive. The result in test [15], in [16], in test [17], in [18] and in [19] was inactive.

As to `C=C[Si]1(C)O[Si](C)(C=C)O[Si](C)(C=C)O[Si](C)(C=C)O1` (centres undefined), the AC50 in test [1] was 8 µM (active). The compound was classed as inactive in test [2].

For the compound `O=CCc1ccccc1`, the compound was called inactive in test [1] and in test [2].

As to `CS(C)=O`, the compound was classed as inactive in test [1], in test [3] and in test [2].

On to `COC(CC(C)CCCC(C)(C)O)OC` (centres undefined), for which the outcome in test [1] and in [2] was inactive.

Regarding `Cc1cc(CCC(=O)OCCOCCOCCOC(=O)CCc2cc(C)c(O)c(C(C)(C)C)c2)cc(C(C)(C)C)c1O`, the call in [1], in [3], in test [4], in test [5], in test [10] and in test [12] was inactive. Besides, the result in test [13], in [14], in test [15], in test [16], in test [17] and in test [18] was inactive. Further, the result in [19] was inactive. Also, the half-maximal activity concentration (AC50) was 17.8 µM (active) in test [6]; 17.8 µM (active) in test [7]; 17.8 µM (active) in test [8]; 32.3 µM (active) in test [9]; 28.1 µM (active) in test [11].

Take `CCCOCCO`: the compound was called inactive in [1] and in [2].

As to `C=CC(C)C#N` (centres undefined), the call in test [1], in test [3] and in [2] was inactive.

Regarding `CC(C)c1ccccc1O`, the half-maximal activity concentration (AC50) in test [1] was 75.5 µM (active). In addition, the outcome in test [3] and in test [2] was inactive.

As for `Cc1c(Cl)cccc1[N+](=O)[O-]`, the result in test [1] and in [2] was inactive.

On to `CCC(C)S` (centres undefined), for which the compound was called inactive in test [1] and in test [2].

As to `CCCCCCCCC=CCCCCCCCC1=NCCN1CCO`, the result in [1], in [3] and in [2] was inactive.

On to `CCCC(=O)OC(C)(C)Cc1ccccc1`, for which the AC50 in [1] was 63.9 µM (active). Also, the call in test [2] was inactive.

Regarding `CC=Cc1ccc(OCC)c(O)c1`, the result in test [1], in test [4], in test [5], in [6], in test [7] and in test [8] was inactive. The outcome in test [9], in test [10], in [2], in [11], in [12] and in [13] was inactive. Moreover, the result in test [14], in test [15], in test [16], in test [17], in [18] and in test [19] was inactive.

With `C=C(C)C1CC=C(C)C(=O)C1` (centres undefined), the compound was classed as inactive in test [1] and in [2].

Take `C=Cc1ccc(C)cc1`: the outcome in [1], in [3] and in test [2] was inactive.

What is called AC50 is the concentration giving half of the maximal activity seen.
